Screening results from PubChem.
Shown are actives, neighbours in structure and some others; about 19% of the full set was active somewhere.
IL1B secr inh – inhibitors of inflammasome signaling (IL-1 beta secretion). THP-1 LPS/ATP IL-1B secretion, AlphaLISA, 16 h; hits give low values. activity change, % at 57.5 µM. hit rate 4.7% among 360,000; in the data active = activity change below about -50%; inconclusive = mostly about -30% to -49%
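THP-1 cells pretreated 1 hr with compounds (up to 57.5 uM final), then stimulated with LPS (250 ng/mL final) plus ATP (1.25 mM final); secreted IL-1B measured by AlphaLISA after 16 hr, decreased signal indicating inhibition.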
TDP1 cell noCPT – qHTS for Inhibitors of human tyrosyl-DNA phosphodiesterase 1 (TDP1): qHTS in cells in absence of CPT; DT40 Tdp1-/- hTDP1 cells, no CPT, ATP luminescence, 48 h; AID 686978, 2013; Potency, µM (titrated, usually from 46.2 µM), most hits filed as inhibitors; hit rate 15% among 420,000; also: nearly all actives have a fitted effect of over 55% in size
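Stably hTDP1-transfected Tdp1-null chicken DT40 cells were treated with library compounds minus camptothecin and grown for at least 48 hr at 37 °C, after which cellular ATP was quantified by luminescence.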
uPA generation – blocks generation of uPA at the cell surface. Potency, µM (top dose mostly 38.3 µM), hits mostly inhibitors. hit rate 0.31% among 330,000. cell surface uPA generation assay, qHTS; active = well fitted inhibition curve with a large enough effect; inconclusive = small, poorly fitted or top-dose-only effect; inactive = no such curve, though single readings can be large or run the other way; tested in mouse RAW 264.7 cells; also: nearly all actives have a fitted effect of over 55% in size
DT40 TDP1 CPT – DT40-hTDP1 cell growth loss with CPT; chicken DT40 Tdp1-/-;hTDP1 cells + 20 nM CPT, ATP luminescence, 48 h; Potency, µM (doses to about 46.2 µM), actives largely listed as inhibitors; hit rate 12% among 420,000; AID 686979; also: nearly all actives have a fitted effect of over 55% in size
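Chicken DT40 Tdp1-/- cells complemented with human TDP1, 400 cells/well, exposed to compounds plus 20 nM camptothecin for at least 48 h at 37 C; viability read as ATP content by CellTiter-Glo luminescence.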
HT1080 IDH1KD tx – kills HT-1080 cells with IDH1 knockdown; AID 686971; Potency, µM (titrated, usually from 46.1 µM), most hits filed as cytotoxic; hit rate 2% among 360,000; HT-1080 IDH1 knockdown viability, ATP luminescence, 48 h
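Knockdown cells (IDH1KD HT-1080) received compounds 2 h after plating at 750 cells/well and were kept 48 h at 37 °C in 5% FBS RPMI. A CellTiter-Glo luminescence read gave % activity for curve fitting.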
HT1080NT lethal – kills 2HG-producing HT-1080-NT fibrosarcoma cells; hit rate 1.6% among 360,000; Potency, µM (top dose mostly 46.1 µM), hits mostly cytotoxic; HT-1080-NT fibrosarcoma viability, CellTiter-Glo ATP luminescence, 48 h;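 also: NT is the 2HG producing partner of a matched IDH1 knockdown line; nearly all actives have a fitted effect of over 55% in size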
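Viability of the 2HG-overproducing fibrosarcoma line after 48 hours of compound exposure at 37 degrees C was determined by luminescence with CellTiter-Glo, and concentration-effect curves were then fitted and categorized.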
Hits are given with their value; 0 = inactive; ? = inconclusive; - = not tested or not shown; ! = repeats disagree. Unless noted, calls follow the shape of the dose curve; as a rule, active = well fitted curve in the direction sought with a large enough effect; inconclusive = small, poorly fitted or top-dose-only effect, or another doubt; inactive = no such curve, though single readings can be large; an effect the other way counts as inactive or inconclusive.

SMILES | IL1B secr inh | TDP1 cell noCPT | uPA generation | DT40 TDP1 CPT | HT1080 IDH1KD tx | HT1080NT lethal
CCOC(=O)c1c(NC(=O)c2cc(=O)c3c(C)cc(C)cc3o2)sc(C)c1C | - | 0 | - | 0 | - | -
NC(=O)c1c(N)[nH]c(C(=O)c2ccccc2)c1-c1ccccc1Br | 0 | 18.4µM | - | ? | 0 | 0
CCN1CCN(c2ccc(NC(=O)c3ccc4c(c3)[nH]c(=O)n4Cc3ccc(OC)cc3)cc2)CC1 | 0 | ? | 0 | 23µM | 0 | 0
Cc1cc(C)c(Cn2c3ccccc3c3cnn(CC(=O)NCc4ccccn4)c(=O)c32)c(C)c1 | 0 | 23µM | 0 | 21µM | 0 | 0
CCc1ccc(NC(=O)C2CCN(c3ncnc4c3nc3n4CCCCC3)CC2)cc1 | 0 | ? | 0 | ? | 0 | 0
CCC1CN(C(=O)N2CCC(C(=O)N3CCN(c4cc(C)ccc4C)CC3)CC2)c2ccccc2O1 (stereo not drawn) | - | 14.6µM | - | 16.4µM | - | -
Cc1ccc2c(c1)C(O)(CC(=O)/C=C/C=C/c1ccccc1)C(=O)N2 (stereo not drawn) | -56 | ? | 0 | ? | 0 | 0
CCOC(=O)CC1(CCc2ccccc2)Oc2ccccc2O1 | 0 | 0 | - | 0 | 0 | 0
CC1(C)CC(C(CC(=O)Nc2nccs2)c2ccccc2)CCO1 (stereo not drawn) | 0 | 18µM | 0 | ? | 0 | 0
CCOc1ccc(-c2cc(C(=O)NCCc3ccccc3)c3c(-c4ccc(C)cc4)[nH]nc3n2)cc1 | - | 15µM | - | 12µM | - | -
CC(=O)c1ccc(N2CCN(C(=O)CCS(=O)(=O)c3ccc4c(c3)NC(=O)CS4)CC2)cc1 | 0 | ? | 0 | 18µM | 0 | 0
COc1ccc(N2CCC(CNC(=O)Nc3ccc(C)c(C)c3)C2)cc1 (stereo not drawn) | 0 | ? | 0 | 0 | 0 | 0
CC1(C)Oc2cc3oc(-c4cc(O)cc(O)c4)cc3cc2CC1O (stereo not drawn) | 0 | ? | 8.9µM | 21µM | 0 | 0
O=C(NCc1ccccc1)C(c1ccccc1)N(Cc1ccc2c(c1)OCO2)C(=O)Cc1cccs1 (stereo not drawn) | 0 | 23µM | 0 | ? | 0 | 0
O=S(=O)(c1ccc2c(c1)C(=NO)c1cc(S(=O)(=O)N3CCCCC3)ccc1-2)N1CCCCC1 | -85 | 2.9µM | 0 | 4.1µM | 0.58µM | 0.37µM
CCc1ccccc1NC(=O)CN1CCN(CC(=O)Nc2ccc3c(c2)OC2(CCCCC2)O3)CC1 | 0 | 4.11µM | 0 | 18.4µM | 0 | 0
CCOc1ccc(N(C(=O)/C=C/C(=O)Nc2cc(C)on2)C(C(=O)NC2CCCC2)c2ccccc2C)cc1 (stereo not drawn) | 0 | 16µM | 0 | 16µM | 0 | 0
CCC1CCCCN1C(=O)COc1ccc2c(c1)OCO2 (stereo not drawn) | ? | 0 | 0 | 0 | 0 | 0
CN(Cc1nc2ccccc2c(=O)[nH]1)C(=O)c1cccc(S(=O)(=O)N2CCCC2)c1 | 0 | 0 | 0 | 0 | 0 | 0
CCN(CCCNC(=O)c1cn(CC)c2ccc(S(=O)(=O)N(C)C)cc2c1=O)c1cccc(C)c1 | 0 | ? | 0 | ? | 0 | 0
Cc1nn(C(C)C(=O)N2CCN(c3ccc(F)cc3)CC2)c(=O)c2c1sc1ccccc12 (stereo not drawn) | - | 0 | - | 0 | - | -
CN(C)c1ccc(-c2cncnc2N(C)Cc2ccco2)cc1 | - | 0 | - | ? | - | -
CN(C)S(=O)(=O)c1ccc(C(=O)N2CC(=O)Nc3ccc(F)cc3C2c2ccc(F)cc2)cc1 (stereo not drawn) | 0 | 0 | ? | 0 | 0 | 0
Cc1ccc(Nc2nnc(-c3ccc(C)c(S(=O)(=O)N4CCOCC4)c3)c3ccccc23)c(C)c1 | - | 16µM | - | ? | - | -
O=c1cc(COc2ccc(Cl)cc2Cl)nc2scc(-c3ccccc3)n12 | - | 0 | - | 0 | - | -
SMILES | IL1B secr inh | TDP1 cell noCPT | uPA generation | DT40 TDP1 CPT | HT1080 IDH1KD tx | HT1080NT lethal
O=C(O)c1ccccc1N=Nc1ccc(O)cc1 | 0 | 15µM | 0 | 26µM | ? | ?
COc1ccc(/C=C2\SC(=S)N(CC(=O)NC3C=CS(=O)(=O)C3)C2=O)cc1 (stereo not drawn) | 0 | 3.66µM | 0 | 6.51µM | 0 | 0
Cc1ccc2nsnc2c1NC(=O)Cc1ccc(Cl)cc1 | 0 | ? | 0 | 0 | 0 | 0
COCCNC(=O)CSc1nnc(-c2ccccc2F)n1Cc1ccccc1 | 0 | 0 | 0 | 0 | 0 | 0
O=C(N/N=C(\CC(=O)c1cccs1)C(F)(F)F)c1cccnc1 | 0 | 23µM | 0 | ? | 0 | 0
CC(C)Sc1ncc(Cl)c(C(=O)Nc2ccc(S(=O)(=O)N3CCCCC3)cc2)n1 | - | 18µM | - | 18µM | - | -
COc1cc(CN2CCN(C(=O)c3ccc(-c4ccccc4)cc3)CC2)cc(OC)c1OC | 0 | 26µM | 0 | 21µM | 0 | 0
CN(C(=O)c1cccc(NC(=O)Cc2ccc(NC(=O)C3CCN(C(=O)CCc4ccccc4)CC3)cc2)c1)C1CC1 | 0 | 10µM | 0 | 16µM | 0 | 0
COc1ccc(NC(=O)CSc2nnc3ccc(-c4cccnc4)nn23)c(OC)c1 | 0 | 0 | 0 | 0 | 0 | 0
COc1ccc(-n2c(SCc3ccccc3)nc3c([nH]c4ccccc43)c2=O)cc1 | - | 23µM | - | ? | - | -
COc1ccc(-c2csc(NC(CO)c3nc4ccccc4n3Cc3ccc(C)cc3)n2)cc1 (stereo not drawn) | 0 | ? | 0 | 26µM | 0 | ?
COc1ccc(CCn2c3c(c(=O)[nH]c2=O)C(NC(=O)c2ccccc2OC)(C(F)(F)F)C(=O)N3)cc1OC (stereo not drawn) | - | 0 | - | 0 | - | -
CCCC(C)CO (stereo not drawn) | 0 | 0 | 0 | 0 | - | -
N#C/C(=C/c1ccc(OC(=O)c2ccc(Br)s2)cc1)c1nc2ccccc2[nH]1 | 0 | 23µM | 0 | ? | 0 | 0
CN1C(=S)SC(N(O)C(=O)Nc2ccc(Cl)c(Cl)c2)C1(C)C (stereo not drawn) | 0 | 16µM | 0 | 21µM | ? | 0
Cc1cccc(-c2cc3nc4c(c(N5CCOCC5)n3n2)CCCC4)c1 | 0 | 23.1µM | 0 | 18.4µM | ? | ?
Cc1ccc(NC(=O)c2ccc3nc[nH]c3c2)c(O)c1 | 0 | 0 | 0 | 0 | 0 | 0
CN(C)c1ccc(NC(=O)C2C3C=CC(C3)C2C(=O)O)cc1 (stereo not drawn) | 0 | 0 | 0 | 0 | 0 | 0
Brc1ccc(-c2csc(N/N=C/c3ccco3)n2)cc1 | 0 | 10µM | 0 | ? | 0 | 0
CC(O)CN=c1cc(-c2ccccc2)oc2ccc(Cl)cc12 (stereo not drawn) | -72 | 16µM | 0 | ? | ? | ?
COc1ccc(CN(C)C[C@H]2OCCCC[C@@H](C)Oc3ccc(NS(C)(=O)=O)cc3C(=O)N([C@H](C)CO)C[C@@H]2C)cc1 | 0 | 0 | - | 0 | 0 | 0
O=C(O)c1cccc(NC(=S)N/N=C/c2ccccc2OCc2ccc(Br)cc2)c1 | 0 | ? | 0 | ? | ? | ?
CCC1CSC(Nc2ccc(C(=O)/C=C/c3cccc(C)c3)cc2)=N1 (stereo not drawn) | -87.4 | 14.6µM | ? | 16.4µM | ? | ?
CCOC(=O)C1CCN(S(=O)(=O)c2ccc3c(c2)N(C(C)=O)CC(C)S3)CC1 (stereo not drawn) | 0 | ? | 0 | ? | 0 | 0
Cc1cccc(N2CCN(C(=O)c3[nH]c(C(F)(F)F)nc3-c3ccccc3)CC2)c1C | 0 | 1.3µM | - | 1.3µM | 0.58µM | ?
